Pf apPOL block = Pf-apPOL DNA polymerase inhibition; inhibition, % at 10 µM; AID 1794808; Recombinant Pf-apPOL, molecular beacon fluorescence, 1.5 h; hit rate 0.25% among 210,000
mHTT CaM bind = mHTT-calmodulin interaction abrogation. P42858. AlphaScreen His-mHTT/GST-CaM binding, luminescence. inhibition, % at 15 µM. hit rate 3.6% among 190,000;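 note: 0% = both proteins with DMSO and 100% = one protein alone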
Target sequence (P42858 whole entry, looked up, stated change not applied): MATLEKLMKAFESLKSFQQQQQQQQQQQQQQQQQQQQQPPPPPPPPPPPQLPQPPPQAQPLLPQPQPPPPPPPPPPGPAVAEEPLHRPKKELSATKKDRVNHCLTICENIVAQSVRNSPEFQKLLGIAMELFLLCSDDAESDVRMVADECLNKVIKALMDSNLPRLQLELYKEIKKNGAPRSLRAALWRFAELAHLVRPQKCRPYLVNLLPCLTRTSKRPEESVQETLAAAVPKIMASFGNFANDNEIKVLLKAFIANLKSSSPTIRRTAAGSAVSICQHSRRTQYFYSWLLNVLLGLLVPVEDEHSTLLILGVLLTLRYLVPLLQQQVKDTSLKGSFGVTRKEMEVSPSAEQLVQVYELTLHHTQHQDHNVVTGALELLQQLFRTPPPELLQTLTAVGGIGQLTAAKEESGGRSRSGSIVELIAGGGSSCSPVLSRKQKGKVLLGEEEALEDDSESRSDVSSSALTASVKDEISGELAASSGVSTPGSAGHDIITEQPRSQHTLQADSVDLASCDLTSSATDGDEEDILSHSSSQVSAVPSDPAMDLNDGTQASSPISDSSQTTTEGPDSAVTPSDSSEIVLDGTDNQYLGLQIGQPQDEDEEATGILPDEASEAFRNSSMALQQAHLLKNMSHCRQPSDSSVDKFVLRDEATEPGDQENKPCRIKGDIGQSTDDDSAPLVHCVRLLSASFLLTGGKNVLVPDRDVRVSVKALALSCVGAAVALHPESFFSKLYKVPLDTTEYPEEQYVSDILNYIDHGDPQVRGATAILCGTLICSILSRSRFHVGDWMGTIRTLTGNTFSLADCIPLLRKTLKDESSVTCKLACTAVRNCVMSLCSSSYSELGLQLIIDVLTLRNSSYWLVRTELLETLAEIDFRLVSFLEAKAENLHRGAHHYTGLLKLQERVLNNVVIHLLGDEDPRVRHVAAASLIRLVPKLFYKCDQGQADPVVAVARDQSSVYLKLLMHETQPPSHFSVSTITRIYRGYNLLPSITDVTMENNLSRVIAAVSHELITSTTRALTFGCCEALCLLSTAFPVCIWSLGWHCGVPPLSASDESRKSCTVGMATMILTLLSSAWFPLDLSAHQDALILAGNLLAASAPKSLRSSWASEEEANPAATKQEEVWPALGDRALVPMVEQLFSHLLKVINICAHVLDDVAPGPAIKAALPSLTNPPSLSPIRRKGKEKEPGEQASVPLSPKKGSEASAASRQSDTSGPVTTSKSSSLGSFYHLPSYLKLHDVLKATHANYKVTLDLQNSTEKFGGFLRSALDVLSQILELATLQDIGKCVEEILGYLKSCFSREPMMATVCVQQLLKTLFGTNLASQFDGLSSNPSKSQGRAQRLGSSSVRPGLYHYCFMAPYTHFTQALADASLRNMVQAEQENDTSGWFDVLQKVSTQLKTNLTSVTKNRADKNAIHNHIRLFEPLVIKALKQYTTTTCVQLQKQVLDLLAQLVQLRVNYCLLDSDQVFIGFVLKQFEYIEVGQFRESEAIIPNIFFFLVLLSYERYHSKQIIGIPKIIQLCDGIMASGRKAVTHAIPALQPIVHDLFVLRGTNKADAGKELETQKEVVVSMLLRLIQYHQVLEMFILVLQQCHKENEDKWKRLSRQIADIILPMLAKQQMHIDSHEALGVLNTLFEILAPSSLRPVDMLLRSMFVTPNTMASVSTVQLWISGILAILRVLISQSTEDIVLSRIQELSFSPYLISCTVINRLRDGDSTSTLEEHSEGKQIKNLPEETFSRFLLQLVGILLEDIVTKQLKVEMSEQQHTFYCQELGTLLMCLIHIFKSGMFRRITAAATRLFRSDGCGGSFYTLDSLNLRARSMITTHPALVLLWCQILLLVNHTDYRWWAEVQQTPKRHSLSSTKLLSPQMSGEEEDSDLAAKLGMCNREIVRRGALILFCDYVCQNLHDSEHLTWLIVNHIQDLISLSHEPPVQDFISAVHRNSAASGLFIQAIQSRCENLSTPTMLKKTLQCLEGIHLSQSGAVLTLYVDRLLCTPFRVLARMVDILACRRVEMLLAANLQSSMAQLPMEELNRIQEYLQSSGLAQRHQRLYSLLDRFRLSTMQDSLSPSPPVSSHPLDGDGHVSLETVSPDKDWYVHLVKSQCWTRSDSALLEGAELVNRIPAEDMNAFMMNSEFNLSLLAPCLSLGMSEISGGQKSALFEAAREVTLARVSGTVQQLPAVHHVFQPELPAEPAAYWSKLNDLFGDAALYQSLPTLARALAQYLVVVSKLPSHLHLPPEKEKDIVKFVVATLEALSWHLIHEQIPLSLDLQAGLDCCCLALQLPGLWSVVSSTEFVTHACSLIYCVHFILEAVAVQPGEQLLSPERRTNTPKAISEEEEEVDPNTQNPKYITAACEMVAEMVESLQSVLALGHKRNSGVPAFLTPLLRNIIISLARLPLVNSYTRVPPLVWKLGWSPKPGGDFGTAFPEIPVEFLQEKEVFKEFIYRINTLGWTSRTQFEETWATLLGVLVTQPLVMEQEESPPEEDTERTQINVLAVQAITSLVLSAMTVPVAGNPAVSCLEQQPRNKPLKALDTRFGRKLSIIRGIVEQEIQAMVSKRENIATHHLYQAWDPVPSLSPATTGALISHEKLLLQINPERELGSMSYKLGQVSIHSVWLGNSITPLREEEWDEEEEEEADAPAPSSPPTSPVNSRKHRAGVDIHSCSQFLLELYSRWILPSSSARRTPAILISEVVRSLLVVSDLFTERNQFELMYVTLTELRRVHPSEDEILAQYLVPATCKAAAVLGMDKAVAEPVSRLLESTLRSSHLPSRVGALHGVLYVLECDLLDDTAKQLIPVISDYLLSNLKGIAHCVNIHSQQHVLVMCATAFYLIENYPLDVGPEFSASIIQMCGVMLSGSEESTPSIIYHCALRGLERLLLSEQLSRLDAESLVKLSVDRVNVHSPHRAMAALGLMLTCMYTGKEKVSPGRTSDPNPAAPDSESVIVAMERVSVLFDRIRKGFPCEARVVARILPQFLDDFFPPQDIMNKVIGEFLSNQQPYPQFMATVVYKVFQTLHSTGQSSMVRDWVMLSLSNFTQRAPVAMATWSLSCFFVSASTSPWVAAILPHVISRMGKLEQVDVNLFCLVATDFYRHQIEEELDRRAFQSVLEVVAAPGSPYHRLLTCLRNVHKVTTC
* hit, by the source's call; · = not tested or not shown; ! = repeats disagree. Shown are actives, neighbours in structure and some others; about 3.5% of the full set was active somewhere. Cut-off read from the data, not from the text of the source: active = inhibition above about 50%; inactive = the rest.

SMILES | Pf apPOL block | mHTT CaM bind
Cn1ccc2c(-c3ccc(F)nc3)cc3c(c21)C1CCC3C1 (centres undefined) | 5 | 28
Cc1cccc(C(=O)N2CCN(C)CC2)c1 | 1 | 0
Cc1nc2c(C(=O)NCc3ccccc3Cl)c[nH]n2c(=O)c1Cc1ccccc1F | -10 | 31
Cc1ccc(CNC(=O)N2CC3CCCN3c3ccccc32)cc1 (centres undefined) | -3 | 57*
CCOc1ccc(-c2[nH]nc3c2C(c2cn[nH]c2-c2ccc(F)cc2)C(C#N)=C(N)O3)cc1 (centres undefined) | -6 | 41
O=C(NCCCN1CCCC1)c1ccc(N2CCNC(c3ccccc3)C2)nc1 (centres undefined) | -3 | 56*
O=C1NC(c2ccc(Br)cc2)=C(c2ccccc2)C1=O | -3 | 53*
O=c1[nH]c2ccc(N=Cc3cc(Br)cc(Br)c3O)cc2[nH]1 | -8 | 61*
O=C(COC(=O)c1cc2cc(Br)ccc2oc1=O)c1ccc([N+](=O)[O-])cc1 | -3 | -1
CCC(=O)N1CCN=C1SCc1ccccc1C | -4 | -5
O=C(Cc1ccc(Cl)cc1)N1CCCC(COc2ccc(C(=O)N3CCCC3)cc2)C1 (centres undefined) | -1 | 15
COc1cccc(-c2nc3cc(N)ccc3o2)c1 | -2 | 0
CCc1ccc(S(=O)(=O)N=C2C=C(Nc3ccc(O)cc3)C(=O)c3ccccc32)cc1 | -9 | 72*
O=C(O)Cc1c[nH]c2ccccc12 | -1 | 10
Cc1ccc(C2CC(c3ccccc3Cl)=NN2C(=O)CN(C)C(=O)C2CC2)cc1 (centres undefined) | 1 | 88*
Fc1ccc(C2C3=C(Nc4ncnn42)c2ccccc2OC3c2cccc(F)c2)cc1 (centres undefined) | -5 | 27
COC(=O)Oc1c(Cl)cc2oc(=O)sc2c1[N+](=O)[O-] | 9 | 81*
CC(=O)Nc1ccc(-c2noc(C3CCN(C(=O)c4ccccc4C)CC3)n2)cc1 | 4 | 0
Oc1oc(-c2ccccc2F)nc1C=Nc1ccccc1I | 0 | 2
CCOc1ccc(NC(=O)C2CCCN(c3nnc4ccccn34)C2)cc1 (centres undefined) | -4 | 5
COc1ccc(C2C3=C(CCCC3=O)N=C3c4ccccc4C(=O)C32)cc1OC (centres undefined) | -3 | 36
O=C(CN(c1ccccc1)S(=O)(=O)c1ccc(Cl)cc1)Nc1ccc2c(c1)OCO2 | -2 | 11
CCOc1ccc(NC(=O)c2cccc3ccccc23)c([N+](=O)[O-])c1 | -2 | 63*
COc1cc(OC)c(CNC2CCCC2)cc1Br | 2 | -3
COc1cc(/C=C/c2ccc3cccc(O)c3n2)cc(OC)c1O | -2 | 74*
SMILES | Pf apPOL block | mHTT CaM bind
Cc1cccc(NC(=O)C2=C3CCCN3c3ccccc3S2(=O)=O)c1 | 0 | 4
Cc1c(Cl)cccc1NC(=O)N1CCC(n2cnc3cc(F)ccc3c2=O)CC1 | -3 | -10
CCOc1ccc2c(c1)-c1c(sn(-c3ccc(OC)cc3)c1=S)C(C)(C)N2 | · | 94*
COc1cccc(CN2CCc3nc(Nc4ccc5c(c4)OCO5)ncc3C2)c1OC | 4 | 21
c1csc(-c2cncc(-c3nnc(-c4cccc5ccccc45)o3)c2)c1 | 4 | ·
COCCn1cc2c3c(cccc31)CN(C(=O)Nc1ccccc1)CC2 | 0 | -4
Cc1ccc(CN2CCC(C(=O)N(CCc3ccccc3)Cc3ccccc3)CC2)o1 | 1 | 58*
CCN(CC)C(=O)CC(c1cc(OC)c(OC)c(OC)c1)c1c(OC)cc(OC)c2c(-c3ccccc3)cc(=O)oc12 (centres undefined) | 9 | 69*
O=C1Nc2ccc(Br)cc2C1(O)Cc1ccccn1 (centres undefined) | -8 | 6
OC[C@@H]1[C@@H](c2ccc(Cl)cc2)C(c2cccc(Cl)c2)=NN1c1ccccc1 | -5 | 74*
O=C(NCc1cccs1)C1CCCN(c2ccc(-n3cccn3)nn2)C1 (centres undefined) | -6 | 57*
CCNC(=O)c1ccccc1-c1ccccc1C(=O)O | -3 | -5
CCC(C)NC(=O)c1c[nH]c2ccc(S(=O)(=O)N(C)c3ccccc3C)cc2c1=O (centres undefined) | -12 | 8
CCOc1ccccc1NC(=O)N1CC2CCCN2c2ccccc21 (centres undefined) | 1 | 80*
COCCn1cc2c3c(cccc31)CN(C(=O)COC)CC2 | -1 | 30
COc1ncc(C(=O)Nc2ccc(F)cc2)c(C)n1 | -3 | -8
CCCCC(=O)N1CCc2c(c(C(=O)NCc3ccc(F)cc3)nn2C)C1 | -9 | 47
O=C(c1cccc2c1NC(c1ccc(Cl)cc1Cl)C1CC=CC21)N1CCOCC1 (centres undefined) | 13 | 16
COc1ccccc1NC(=O)N(C)CC1CC(c2ccc(Cl)cc2)=NO1 (centres undefined) | -4 | 4
O=C(NCc1ccccc1F)c1cc2n(n1)C(C(F)(F)F)CC(c1ccco1)N2 (centres undefined) | -3 | -3
COc1cc(-c2nc3ccccn3c2N=Cc2cc([N+](=O)[O-])cc([N+](=O)[O-])c2O)ccc1O | 1 | 2
CCc1cc(C2CCCN2C(=O)CCc2ccc(OC)cc2)on1 (centres undefined) | 2 | -6
O=C(Nc1c2c(nn1-c1ccc(Oc3ccccc3)cc1)CSC2)c1ccco1 | -9 | 96*
CC1CC(C)CN(CC(O)COC(C)(C)C)C1 (centres undefined) | -3 | -1
CC(C)Cc1nnc(NS(=O)(=O)Cc2ccccc2)s1 | -1 | 0
SMILES | Pf apPOL block | mHTT CaM bind
CC(=O)NC(c1ccc(C(C)C)cc1)c1ccc2cccnc2c1O (centres undefined) | -34 | 100*
Cc1nc(-c2cnccn2)nc2c1CCC(=O)N2Cc1ccccn1 | -22 | 99*
O=[N+]([O-])c1cc(C=Nc2cc(-c3ccccc3)ccc2O)c(O)c([N+](=O)[O-])c1 | -1 | 51*
O=C1/C(=C/c2cccc(Cl)c2)Cc2ccccc21 | 0 | 7
NS(=O)(=O)c1ccc(NC(=O)c2ccc(I)cc2)cc1 | -4 | 1
Cc1ccc(N=C2NC(=O)C(CC(=O)Nc3ccccc3)S2)cc1 (centres undefined) | -4 | -4
COc1ccc(OC)c(C=C2Oc3cc(C)cc(O)c3C2=O)c1 | 3 | 4
Cc1nnc2c(NC(=O)C3CCC3)cccn12 | -3 | -5
CSc1ccc(CCN2C(=O)CCC2(C)C(=O)NCc2ccccc2)cc1 (centres undefined) | 1 | -7
Cc1c(C(=O)Nc2ccc(F)cc2)sc2nc(-c3ccccc3)cn12 | 3 | -1
COc1ccc(-c2c3c(=O)n(C)c(=O)n(C)c3cn2Cc2ccccc2)cc1 | 24 | 25
Cc1cc(=O)n(C(NC(=O)c2ccccc2)C(=O)c2ccccc2)cn1 (centres undefined) | -2 | -3
Nc1sc(SCC(=O)Nc2ccc3c(c2)OCO3)nc1-c1ccccc1 | 1 | 78*
COc1cccc(-c2cc3n(n2)CCCN(C(=O)CC(C)C)C3)c1 | -3 | 1
CCOc1ccccc1C1C(C#N)=C(C)NC2=C1C(=O)CC(c1ccc(Cl)cc1)C2 (centres undefined) | 1 | 52*
Cc1ccc(C2=NC(=C(Cl)Cl)C(=O)N2)cc1 | -3 | 100*
CCCC(=O)Nc1nc(-c2ccccc2)cs1 | -6 | 4

Screening results (PubChem BioAssay)
